Results filed as inconclusive are left out. A number with no mark means an inactive call. The source made the active and inactive calls. Calls follow the shape of the dose curve; as a rule, active = well fitted cell-killing curve with a large enough effect; inconclusive = small, poorly fitted or top-dose-only effect, or effect the other way; inactive = no such curve, though single readings can be large or run the other way.
test: Quantitative High-Throughput drug screen in 47 multiple myeloma cell lines against the NCATS MIPE library collection: KMS28PE_JCRB cell viability assay (AID 1918983); conditions: KMS28PE multiple myeloma viability, CellTiter-Glo ATP, 48 h; series mostly up to 45.8 µM; viability, % of DMSO control: at the top concentration; also: nearly all actives have a fitted effect of over 35% in size
Description: PI: Beverly A. Mock Ph.D.
Laboratory of Cancer Biology and Genetics,
Center for Cancer Research, National Cancer Institute,
National Institute of Health, Bethesda, Maryland
Drug resistance and disease progression are common in multiple myeloma (MM) patients, underscoring the need for new therapeutic combinations. […] We hypothesized that effective combinations would reduce MYC expression and enhance p16 activity. […] These preclinical data identify potentially useful drug combinations for evaluation in drug-resistant MM and reveal potential mechanisms of combined drug sensitivity.
Described herein is the primary MIPE qHTS used to cherrypick compounds. Validated compounds were then further tested for potential synergistic activiy.
[1] Peat TJ, Gaikwad SM, Dubois W, Gyabaah-Kessie N, Zhang S, Gorjifard S, Phyo Z, Andres M, Hughitt VK, Simpson RM, Miller MA, Girvin AT, Taylor A, Williams D, D'Antonio N, Zhang Y, Rajagopalan A, Flietner E, Wilson K, Zhang X, Shinn P, Klumpp-Thomas C, McKnight C, Itkin Z, Chen L, Kazandijian D, Zhang J, Michalowski AM, Simmons JK, Keats J, Thomas CJ, Mock BA. Drug combinations identified by high-throughput screening promote cell cycle transition and upregulate Smad pathways in myeloma. Cancer Lett. 2023 Aug 1;568:216284. doi: 10.1016/j.canlet.2023.216284. Epub 2023 Jun 24. PMID: 37356470; PMCID: PMC10408729.
SEQUENCE No. (e.g., 1, 2, 3, etc.); […] (e.g., Cells, Incubation, Reagent, etc.); VALUE and DESCRIPTION.
1; Cells; 5 uL; white, solid bottom 1536-well Greiner assay plate.
2; Compounds; 23 nL; Kalypsis pin tool (Wako USA) equipped with a 1536-well pin head to transfer to the assay plates.
3; Incubation; 48 hours; 37C incubation.
4; Reagent;5uL; CellTiter Glo (Promega).
5; Detector; 425V; Luminescence; Viewlux PerkinElmer.
NOTES (numbers refer to Sequence numbers above)
1. The cell-based screening methods employed in this study were like those previously published. Briefly, the corresponding myeloma cell lines were screened in 1,536-well plates with 500 cells, 5-uL per well for inhibition of cell viability (assessed by measuring ATP levels with CellTiterGlo).
2. NCATS MIPE 4.0 library of approved and investigational drugs were added using the Kalypsis pin tool. Wells treated with DMSO only for 100% viability and media only for 0% viability were used as controls.
3. The assay plates were covered and incubated for 48 hours in a 37C, 5% CO2 incubator with controlled humidity.
4. After 48 hours, CellTilter-GloTM luminescent substrate mix (Promega) reagent was added to the assay plate and plates we incubated for 5 min at room temperature.
5. Signal was measured as median relative luminescence units on a ViewLux (PerkinElmer) multiplate reader.
[1] Heske CM, Davis MI, Baumgart JT, Wilson K, Gormally MV, Chen L, Zhang X, Ceribelli M, Duveau DY, Guha R, Ferrer M, Arnaldez FI, Ji J, Tran HL, Zhang Y, Mendoza A, Helman LJ, Thomas CJ. Matrix Screen Identifies Synergistic Combination of PARP Inhibitors and Nicotinamide Phosphoribosyltransferase (NAMPT) Inhibitors in Ewing Sarcoma. Clin Cancer Res. 2017 Dec 1;23(23):7301-7311. doi: 10.1158/1078-0432.CCR-17-1121. Epub 2017 Sep 12. PMID: 28899971; PMCID: PMC6636827.
Potency is read from the fitted curve at half-maximal effect.

Q: For `Cc1[nH]c(C=C2C(=O)Nc3ccc(S(=O)(=O)Cc4c(Cl)cccc4Cl)cc32)c(C)c1C(=O)N1CCC[C@H]1CN1CCCC1`, which Potency is on record?
A: Its Potency is 20.9 µM (active).

Q: With `CN(C)CCC=C1c2ccccc2COc2ccc(CC(=O)O)cc21` as the compound, how does the “viability, % of DMSO control” value read?
A: Its value is 121%.

Q: For `NC(=O)c1ccc2nc(-c3ccc(Oc4ccc(Cl)cc4)cc3)[nH]c2c1`, which “viability, % of DMSO control” value is on record?
A: Its value is 99.7%.

Q: Which Potency does the source give for `C=C1C(=O)[C@@]23C(CC[C@@H]1[C@H]2O)[C@@]12CO[C@]3(O)[C@@H](O)[C@@H]1C(C)(C)CC[C@@H]2O` (stereo not given in full) here?
A: The Potency was 3.72 µM (active).

Q: With `O=C(Nc1cccc(Br)c1)c1cccc(S(=O)(=O)N2CCCCCC2)c1` as the compound, how does the Potency read?
A: The Potency was 23.5 µM (active).

Q: Which “viability, % of DMSO control” value does the source give for `CS(=O)c1ccc(-c2nc(-c3ccc(F)cc3)c(-c3ccncc3)[nH]2)cc1` (stereo not given) here?
A: Its value is 141% [at 92.2 µM].

Q: For `CC(=O)Nc1ccc([C@H](C)C(=O)Nc2ncc(C(C)C)s2)cc1`, which Potency is on record?
A: Its Potency is 7.43 µM (active).

Q: Which “viability, % of DMSO control” value does the source give for `Cn1c(N2CCCCS2(=O)=O)nc(C(=O)NCc2ccc(F)cc2)c(O)c1=O` here?
A: The value was 108%.

Q: With `CC(C)OC(=O)CCCC=CC[C@@H]1[C@H](C=C[C@@H](O)COc2cccc(C(F)(F)F)c2)[C@H](O)C[C@@H]1O` as the compound, how does the Potency read?
A: Its Potency is 20.9 µM (active).

Q: For `O=C(OCC#CCSc1nnc(-c2cccc3ccccc23)o1)c1cc2ccccc2s1`, which “viability, % of DMSO control” value is on record?
A: Its value is 101%.

Q: For `CCn1cc(C(=O)O)c(=O)c2ccc(C)nc21`, which “viability, % of DMSO control” value is on record?
A: The value was 122%.

Q: With `CC(C)(C)NC(=O)Nc1cccc(Nc2ncc(F)c(NC(C)(C)CO)n2)c1` as the compound, how does the “viability, % of DMSO control” value read?
A: The value was 156%.

Q: With `CCOC(=O)O[C@]1(C(=O)OCCl)CC[C@@H]2[C@H]3CCC4=CC(=O)C=C[C@]4(C)[C@@H]3[C@@H](O)C[C@@]21C` as the compound, how does the “viability, % of DMSO control” value read?
A: The value was 136%.

Q: Which Potency does the source give for `O=c1cc(CN2CCOCC2)occ1OCCCCCSc1ccnc2cc(C(F)(F)F)ccc12` here?
A: Its Potency is 2.64 µM (active).

Q: With `CCOc1ccc(Nc2nc(-c3c(C)nc4ccccn34)cs2)cc1` as the compound, how does the Potency read?
A: Its Potency is 0.0059 µM (active).

Q: Which “viability, % of DMSO control” value does the source give for `OC[C@H]1O[C@@H](Oc2cc(O)cc(C=Cc3ccc(O)cc3)c2)[C@H](O)[C@@H](O)[C@H]1O` here?
A: Its value is 135%.

Q: With `O=C1c2ccccc2-[n+]2ccc3c([nH]c4ccccc43)c21` as the compound, how does the Potency read?
A: The Potency was 2.35 µM (active).

Q: Which Potency does the source give for `CC[C@@]1(O)C[C@H](O[C@H]2C[C@H](N(C)C)[C@H](O[C@H]3C[C@H](O)[C@H](O[C@H]4CCC(=O)[C@H](C)O4)[C@H](C)O3)[C@H](C)O2)c2c(cc3c(c2O)C(=O)c2c(O)cccc2C3=O)[C@@H]1C(=O)OC` here?
A: The Potency was 0.418 µM (active).

Q: Which Potency does the source give for `CC[C@@H]1C=C(C)C[C@H](C)C[C@H](OC)[C@H]2O[C@@](O)(C(=O)C(=O)N3CCCC[C@@H]3C(=O)O[C@H](C(C)=C[C@@H]3CC[C@H](Cl)[C@H](OC)C3)[C@H](C)[C@@H](O)CC1=O)[C@H](C)C[C@H]2OC` here?
A: The Potency was 16.6 µM (active).

Q: Which Potency does the source give for `CC(=O)Oc1cc2c(s1)CCN(C(C(=O)C1CC1)c1ccccc1F)C2` (stereo not given) here?
A: Its Potency is 2.64 µM (active).

Q: Which “viability, % of DMSO control” value does the source give for `CC#CCn1c(N2CCC[C@@H](N)C2)nc2c1c(=O)n(Cc1nc(C)c3ccccc3n1)c(=O)n2C` here?
A: The value was 137%.

Q: For `O=C(CCN1CCN(C(=O)OCc2cc(Cl)cc(Cl)c2)CC1)c1ccc2[nH]c(=O)oc2c1`, which “viability, % of DMSO control” value is on record?
A: The value was 121%.

Q: Which Potency does the source give for `O=C(CCCCCCC(=O)Nc1ccccc1)NO` here?
A: Its Potency is 3.72 µM (active).

Q: With `COC[C@@H](c1ccc(C(F)(F)F)cc1)N1CCN(C2(C)CCN(C(=O)c3c(C)ncnc3C)CC2)C[C@H]1C` as the compound, how does the “viability, % of DMSO control” value read?
A: Its value is 114%.

Q: Which “viability, % of DMSO control” value does the source give for `O=C(Nc1c(Cl)cncc1Cl)c1ccc(OC(F)F)c(OCC2CC2)c1` here?
A: The value was 134%.

Q: Which “viability, % of DMSO control” value does the source give for `COc1cccc([C@@H](C)NCCCc2ccccc2Cl)c1` here?
A: The value was 129%.

Q: Which Potency does the source give for `O=C(Nc1ccccc1-c1cn2c(CN3CCNCC3)csc2n1)c1cnc2ccccc2n1` here?
A: The Potency was 23.5 µM (active).

Q: With `Cc1nc(N)sc1-c1ccnc(Nc2ccc(N3CCOCC3)cc2)n1` as the compound, how does the Potency read?
A: The Potency was 16.6 µM (active).

Q: Which Potency does the source give for `COc1ccc(Cc2nccc3cc(OC)c(OC)cc23)cc1OC` here?
A: Its Potency is 8.33 µM (active).

Q: For `COc1ccc(-n2c(C)c([N+](=O)[O-])c3ccc(O)cc32)cc1`, which “viability, % of DMSO control” value is on record?
A: The value was 137%.

Q: With `O=C(O)c1c(Cl)c(Cl)c(Cl)c(Cl)c1-c1c2cc(I)c(=O)c(I)c-2oc2c(I)c(O)c(I)cc12` as the compound, how does the Potency read?
A: The Potency was 14.8 µM (active).

Q: For `c1cc(-c2sc(-c3ccncc3)c(-c3ccncc3)c2-c2ccncc2)ccn1`, which “viability, % of DMSO control” value is on record?
A: The value was 144%.

Q: For `CNC1CCC(N(Cc2cccc(-c3ccncc3)c2)C(=O)c2sc3c(F)ccc(F)c3c2Cl)CC1` (stereo not given), which Potency is on record?
A: The Potency was 16.6 µM (active).

Q: With `CC1(C)CCC[C@@]2(C)[C@@H]1CC[C@@]1(C)OC(=O)C[C@H]21` as the compound, how does the “viability, % of DMSO control” value read?
A: Its value is 116%.

Q: For `NC(=O)c1cccc2[nH]c(-c3ccc([C@H]4CCCN4)cc3F)nc12`, which “viability, % of DMSO control” value is on record?
A: Its value is 146%.

Q: For `O=c1cc(N2CCOCC2)oc2c(-c3cccc4c3sc3ccccc34)cccc12`, which Potency is on record?
A: Its Potency is 14.8 µM (active).

Q: Which Potency does the source give for `COc1cc2ncnc(Nc3ccc(F)c(Cl)c3)c2cc1OCCCN1CCOCC1` here?
A: Its Potency is 42.9 µM (active).

Q: Which Potency does the source give for `CCNc1cc(NC2CCC(O)CC2)nc(Nc2ccc3c(ccn3Cc3ccccc3)c2)n1` (stereo not given) here?
A: The Potency was 23.5 µM (active).

Q: For `CC(C)=CC[C@@H](O)C1=CC(=O)c2c(O)ccc(O)c2C1=O`, which Potency is on record?
A: Its Potency is 1.05 µM (active).

Q: With `Oc1ccc(C2CCN(c3ccnc4ccccc34)CC2)cc1O` as the compound, how does the Potency read?
A: Its Potency is 16.6 µM (active).
